How the values were obtained:
Assay in all cases: PBM binding z-score (relative to random genomic background probes); higher = stronger binding; sequences stand for … in GC…GCGATTGACAGCGTAGAATGAAGG
[1] = test system: FXR:RXRa (NR concentration 270 nM, RXRa partner concentration 90 nM)
Method in brief: (§1)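 Regression normalization was applied to scanned fluorescence from custom Agilent 4×180K protein-binding microarrays. Before scanning, arrays were incubated 1 h with ligand-free nuclear receptor dimers, and binding was detected with antibodies against each partner (one per run). Binding z-scores use the random background probes as reference.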

[2] = test system: LXRa:RXRa (NR concentration 270 nM, RXRa partner concentration 90 nM)
Method in brief: as §1

[3] = test system: LXRa homodimer (NR concentration 270 nM)
Method in brief: as §1

[4] = test system: LXRb:RXRa (NR concentration 270 nM, RXRa partner concentration 90 nM)
Method in brief: as §1

[5] = test system: LXRb homodimer (NR concentration 270 nM)
Method in brief: as §1

[6] = test system: PPARa:RXRa (NR concentration 270 nM, RXRa partner concentration 90 nM)
Method in brief: as §1

[7] = test system: PPARg:RXRa (NR concentration 180 nM, RXRa partner concentration 90 nM)
Method in brief: as §1

[8] = test system: PPARg:RXRa 270nM:90nM, anti-RXR (NR concentration 270 nM, RXRa partner concentration 90 nM)
Method in brief: as §1

[9] = test system: PPARg:RXRa 30nM:10nM, anti-RXR (NR concentration 30 nM, RXRa partner concentration 10 nM)
Method in brief: as §1

[10] = test system: PPARg:RXRa 90nM:30nM, anti-RXR (NR concentration 90 nM, RXRa partner concentration 30 nM)
Method in brief: as §1

[11] = test system: PPARg:RXRa DBDmut IVT, anti-RXR (DBD mutation: RXRa K156A/R161A, NR concentration 270 nM, RXRa partner concentration 90 nM)
Method in brief: as §1

[12] = test system: PPARg:RXRa IVT, anti-PPARg (NR concentration 270 nM, RXRa partner concentration 90 nM)
Method in brief: as §1

[13] = test system: PPARg DBDmut:RXRa IVT, anti-PPARg (DBD mutation: PPARg1 K132A/R137A, NR concentration 270 nM, RXRa partner concentration 90 nM)
Method in brief: as §1

[14] = test system: PPARg DBDmut IVT, anti-PPARg (DBD mutation: PPARg1 K132A/R137A, NR concentration 270 nM)
Method in brief: as §1

[15] = test system: PPARg homodimer (NR concentration 180 nM)
Method in brief: as §1

[16] = test system: PXR:RXRa (NR concentration 270 nM, RXRa partner concentration 90 nM)
Method in brief: as §1

[17] = test system: PXR homodimer (NR concentration 270 nM)
Method in brief: as §1

[18] = test system: RARa:RXR (NR concentration 270 nM, RXRa partner concentration 90 nM)
Method in brief: as §1

[19] = test system: RARa homodimer (NR concentration 270 nM)
Method in brief: as §1

[20] = test system: RARb:RXRa (NR concentration 270 nM, RXRa partner concentration 90 nM)
Method in brief: as §1

Sequence	PBM binding z-score [1]	PBM binding z-score [2]	PBM binding z-score [3]	PBM binding z-score [4]	PBM binding z-score [5]	PBM binding z-score [6]	PBM binding z-score [7]	PBM binding z-score [8]	PBM binding z-score [9]	PBM binding z-score [10]	PBM binding z-score [11]	PBM binding z-score [12]	PBM binding z-score [13]	PBM binding z-score [14]	PBM binding z-score [15]	PBM binding z-score [16]	PBM binding z-score [17]	PBM binding z-score [18]	PBM binding z-score [19]	PBM binding z-score [20]
ATACCGAGGTGATCGTGAGGTCGTTGATACTAAC	1.95	1.69	0.52	1.59	-0.183	1.83	0.57	0.574	-0.146	0.356	0.567	1.31	0.104	1	0.847	3.62	1.35	2.39	-0.522	1.4
CCTACTGGGCCATCAGGTCATTGTTATCAACGTT	1.46	1.31	1.14	1.7	-0.00639	2.76	2.54	3.66	1.36	2.74	4.42	5.23	1.61	0.711	1.35	1.63	0.409	2.03	0.317	2.07
ACAGACAGGTGCGTGAAGGTAACTCAGCTGGACG	-0.446	-0.525	-0.81	-0.869	-0.883	-0.268	0.476	-0.586	-0.564	-0.492	-0.935	-0.58	0.0563	-0.077	-0.238	-0.583	-0.495	-0.585	-0.862	-0.307
TCTATTAGTTGAAGAGCAACCGACGAGTCCGTTT	0.119	0.663	-0.0692	0.436	0.0793	0.395	-0.0464	1.45	3.13	2.28	2.11	-0.0307	-0.198	0.372	0.184	0.265	0.467	-0.0573	0.544	0.129
AGTCAAAGTTCACTATGTAACGTAAGATTCAGCT	4.61	4.75	2.99	3.02	1.03	3.85	5.87	5.38	2.49	4.66	0.152	2.39	1.02	0.578	1.55	3.59	1.72	2.7	0.755	4.57
CCGACTGGGGCCTAAGGTTACCATAAGCCAGCCC	0.328	1.58	-0.169	0.716	-1.28	1.26	0.941	2.51	0.0484	1.11	-0.456	-0.247	-1.22	-1.84	0.088	0.127	-0.726	0.85	0.205	0.778
TTACCAAGGTGAATGGTCGTTGATGCACGCCTTG	0.766	0.485	-0.417	0.403	-0.853	1.35	1.32	2.39	1.14	2.06	2.03	2.67	0.334	0.253	0.0353	0.0282	-0.612	0.364	0.953	1.46
TTACCAAGGTGAGCTGATGTCGTTGATCCAACTC	0.178	-0.111	-0.671	-0.252	-0.971	0.344	0.146	0.25	0.147	0.11	1.17	1.55	-0.517	0.259	-0.264	0.24	-0.552	0.2	-0.759	0.933
TCTTGTAGATCAGCAGGTTAAGTAAGCTGGCCAA	0.169	0.366	-0.23	0.424	-0.524	0.865	-0.624	1.25	2.73	2.04	1.65	0.766	-0.114	-0.0421	0.0118	0.266	-0.355	0.553	-0.134	0.298
GGAACGAGGGCAATCGAGTTGATAGCATGGCGAT	0.644	0.434	-0.647	-0.187	-0.883	1.38	1.12	0.753	-0.285	0.268	3.45	2.82	-0.0288	-1.1	-0.25	3.29	0.305	0.677	-0.463	1.6
ATCTCTAGGTAAAGATAGTTCAGTCAATGCAAAT	0.395	4.34	0.831	0.948	0.433	0.518	0.623	0.469	0.292	0.471	2.07	1.73	0.964	1	0.843	1.05	0.38	0.522	0.556	0.692
TCTGCTAGGTCAGTTGGTCATCTAACGAGCTGCC	1.16	0.727	-0.519	0.51	0.317	1.66	0.954	2.16	1.52	2.1	2.75	3.27	0.685	0.261	0.396	0.316	-0.767	0.721	-0.587	3.47
TCTATTATTTGATTAGGGCAACCGAAACAGCGGA	0.94	0.738	1.29	1.08	1.33	1.34	0.291	2.43	4.02	3.25	2.19	1.39	2.04	2.12	2.2	0.756	2.04	1.17	3.39	0.93
TGACAAAGTTCAAAGGTAACGTAAGTATCCACAC	6.96	6.05	3.28	4.68	1.41	5.69	6.2	6.28	2.97	5.43	-0.278	2.4	1.51	0.842	2.31	5.44	2.44	6.2	1.36	5.01
ATTACAGGGTCATCGTAGGCCAGAGTACGCACAG	7.11	6.64	1.78	4.65	2.02	6.2	7.1	6.16	2.72	5.18	2.45	4.43	2.06	2.49	4.05	5.5	1.66	5.52	1.45	4.45
GTACCAAGGTGAATAGGTAGTTGATGAGTAGGCG	0.274	0.228	0.0287	0.0207	-0.534	0.934	0.795	0.782	0.189	0.453	1.51	1.76	0.536	0.507	0.398	-0.196	-0.0218	0.256	0.745	1.1
CCGACTGGGACAAGGTTACCATAACGCACAGCCA	0.29	0.604	-0.141	0.507	-0.706	1.49	1.92	2.18	0.494	1.59	2.14	2.07	-0.366	-0.958	0.825	0.206	-0.361	0.82	0.13	0.882
TCATATAGGTAATACAGGTGAAATTCGGCATCTA	1.05	1.37	0.75	1.17	0.147	1.96	1.65	2.53	3.85	3.09	3.87	2.95	1.39	1.39	1.02	0.776	0.431	1.2	1.76	0.602
AGAACGAGGGAACGCTGAGTTGATAGCAGAGTAG	-0.288	-0.46	-0.611	-0.674	-0.803	-0.499	0.464	-0.265	-0.0206	-0.332	0.157	0.0104	-0.0244	-0.171	-0.732	-0.323	-0.229	-0.613	0.201	-0.517
ACTAGTAGTTGAGACGAGGGCAACCGATAGGTTG	0.415	0.0058	-0.401	-0.109	-0.494	0.237	0.537	-0.227	-0.398	-0.329	-0.0209	0.386	-0.147	-0.849	-0.115	1.63	0.115	0.6	0.181	0.978
CTCGAAAGGTCGGTGGAGGTGAGTATACGGATAA	2.34	1.77	-0.129	1.41	-0.0636	2.82	0.577	1.22	0.0571	0.88	0.0934	0.827	1.01	-0.175	1.03	2.39	-0.0117	2.63	0.0288	2.89
TCTCGGAGGACACGAAGGGTCAGAGCTCGACATC	1.35	1.66	-0.0975	1.19	-1.38	2.06	0.488	1.25	1.85	1.44	1.38	0.541	-0.0647	-1.25	0.446	1.66	-0.67	2.31	-0.314	3.14
GCTGCTAGGTCAAATGATGGTCAGCTAAAGCTCG	4.42	3.62	0.405	2.44	0.557	3.87	2.82	3.57	0.844	2.69	5.24	4.16	-0.0492	-0.751	1.73	1.82	-0.505	3.18	-0.123	4.13
TCTAGTTGGTCAAAGGTCAGACACTCGAAATGCG	4.59	4.69	2.66	4.41	1.43	5.67	11.3	9.55	11.6	11.6	3.43	5.86	1.03	0.417	4.36	4.74	1.67	6.17	3.82	4.53
GCTCGGAGTACAAGGTCAGAGCTTTGTCCGTAGA	1.17	1.6	0.0814	1	-0.761	2.17	0.501	1.48	-0.171	0.497	0.542	0.648	-1.36	-1.01	1.73	1.67	-0.101	2.14	-0.729	3.07
CAAACTAGGTCACAGAGGTCAAAATCCGTGCGTA	7.3	6.21	6.61	6.41	2.18	6.58	10	7.86	6.44	7.9	8.53	9.12	3.39	4.84	4.55	6.48	10.3	6.58	2.93	5.11
CCGAGTAGGTTATGGGGCATTCAAGCAACGGTGA	0.071	0.506	-0.128	0.732	0.278	2.1	3.82	4.64	2.45	4.67	3.32	3.2	-0.98	0.0415	1.36	-0.0285	-0.292	0.26	-0.114	1.08
CGAGCTAGGTCATTGACAGGACAGTGAATAGTAA	5.01	3.11	0.348	2	-0.314	3.33	2.12	2.15	0.406	1.34	3.51	2.78	0.0808	-0.146	0.918	1.54	0.31	2.18	-0.128	3.66
GTACCAAGGTGAATAGGTCGTTGAGGAGTAGGCG	0.778	0.909	0.0544	0.533	-0.56	2.32	1.22	1.67	0.113	1.14	1.82	2.41	-0.447	-0.52	1.24	0.61	0.0954	1.74	0.334	1.99
